Experimental findings from PubChem BioAssay AID651900 (Broad Institute, 2012) are described below.

The other results are listed elsewhere or left out. Activity calls are given as the source filed them. How the calls were made is not given here.

The nature of the test: NIH3T3 cell viability loss – plate reader, cherry-pick, two tests, cytotoxicity control, dose response (AID 651900). The settings on record: activity: test 2 concentration series, at 26 µM.

As to `Cc1c2cnn(CC(=O)NCc3ccccn3)c(=O)c2c(C)n1Cc1ccc(Cl)cc1`, the activity was 7.63% and the outcome was “inactive”.

In the case of `CS(=O)(=O)N1[C@H](C(=O)NCc2ccncc2)[C@@H](CO)[C@@H]2Cn3c(ccc(C4=CCCCC4)c3=O)[C@@H]21`, the outcome is “inactive”.

Turning to `CCC(CO)Oc1cc(NC(=O)c2cccc(F)c2)c2ncn(C(C)C)c2c1` (configuration not stated), the outcome is “inactive”.

As to `Cc1c(OC(C)C(=O)NCC2CCC(C(=O)O)CC2)ccc2c1oc(=O)c1ccccc12` (configuration not stated), the activity was found to be 1.67% and the outcome was “inactive”.

On to `CN1c2ccc(-c3ccccc3)cc2[C@H]2[C@H](CCN2C(=O)Cc2ccccn2)[C@H]1CO`, for which the outcome is “inactive”.

For the compound `C=C(C)CSc1nc(N)c2c3c(sc2n1)CCC3`, the activity stood at 4.68% and the outcome is “inactive”.

As for `O=C(c1ccncc1)N1CC[C@@H]2[C@H]1c1cc(Br)ccc1N[C@@H]2CO`, the outcome is “inactive”.

Take `COCCNC(=O)C[C@H]1CC[C@@H]2[C@H](COc3ccc(NC(=O)Nc4cccc(F)c4)cc3C(=O)N2C)O1`: the outcome was “inactive”.

`CC(=O)c1ccc(N2CCN(C(=O)c3ccc4nc[nH]c4c3)CC2)cc1`: the activity is -0.738% and the outcome is “inactive”.

Consider `C=CCn1c(SCc2c(C(=O)OC)sc(N)c2C(=O)OC)nnc1-c1ccc(Cl)cc1`, for which the activity was -11.5% and the outcome was “inactive”.

Take `CC1(C)CC(=O)C=C(c2ccc3ncccc3c2)C1`: the activity is -5.48% and the outcome is “inactive”.

With `Cc1nc(=O)c(-c2ccccc2)c(C)n1-c1ccc(Br)cc1`, the activity was -4.55% and the outcome was “inactive”.

With `CC(=O)O[C@]1(C(C)=O)CC[C@H]2[C@@H]3C=C(C)C4=CC(=O)CC[C@]4(C)[C@H]3CC[C@@]21C`, the activity was -6.83% and the outcome was “inactive”.

Take `CC(=O)CSc1nnc(CSc2ncccn2)n1C1CCCCC1`: the activity amounted to 1.8% and the outcome was “inactive”.

Take `COc1cc(-c2n[nH]c(=S)n2Cc2ccccc2)cc(OC)c1OC`: the activity was 8.41% and the outcome is “inactive”.

As for `CCCOc1ccc2c3c(c(=O)oc2c1OCCC)CCC3`, the activity was -3.77% and the outcome is “inactive”.

With `Cc1ccc(Cc2c(C)nc3nc(SCC(=O)NCCN4CCOCC4)nn3c2C)cc1`, the activity was -6.78% and the outcome is “inactive”.

`O=c1[nH]c(N2CCN(Cc3ccc4c(c3)OCO4)CC2)nc2c1CCCC2`: the activity came out at 6.08% and the outcome was “inactive”.

For the compound `O=C(CSc1n[nH]c(-c2cccnc2)n1)Nc1ccnc2ccccc12`, the activity was -10.2% and the outcome is “inactive”.

As to `Cc1nc2nc(SCC(=O)NCc3ccco3)nn2c(C)c1Cc1ccccc1`, the activity was -7.64% and the outcome was “inactive”.

`Cn1c(=O)c2c(nc(OCc3cccnc3)n2Cc2ccccc2)n(C)c1=O`: the activity was -10.3% and the outcome is “inactive”.
